PubChem BioAssay (NCI)
The panel holds about 79,000 compounds, 15% with a hit somewhere; the sample as a whole holds those more often. The source made the active and inactive calls. Cut-off read from the data, not from the text of the source: active = growth inhibition above about 70%; inactive = the rest.

What was measured:
[1] = NCI Yeast Anticancer Drug Screen. Data for the rad52 strain (AID 147);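 note: 0% = growth of vehicle-treated control cultures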; settings: S. cerevisiae rad52 mutant growth inhibition, active compounds read high
Outline: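 Screen used a yeast mutant impaired in DNA repair. After compound exposure, growth was measured. Values reflect inhibition compared with vehicle-treated cells.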

[2] = NCI Yeast Anticancer Drug Screen. Data for the wt1 strain (AID 149);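 note: 0% = growth of vehicle-treated wt1 cultures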; settings: S. cerevisiae wt1 strain (SPY 50644) growth inhibition, active compounds read high
Outline: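 Readout: yeast growth inhibition, normalised to vehicle controls, in the wt1 strain exposed to test compounds.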

[3] = NCI Yeast Anticancer Drug Screen. Data for the rad50EPP+ strain (AID 151);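 note: 0% = growth of vehicle-treated control cultures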; settings: S. cerevisiae rad50 mutant strain, active compounds read high
Outline: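 Exposing the rad50EPP+ strain to each compound, growth was compared with vehicle-only cultures to give inhibition.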

[4] = NCI Yeast Anticancer Drug Screen. Data for the mgt1 strain (AID 153); settings: S. cerevisiae mgt1 mutant growth inhibition, active compounds read high
Outline: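 Genetically defined yeast (mgt1) treated with compound; inhibition of growth expressed against vehicle-treated controls.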

[5] = NCI Yeast Anticancer Drug Screen. Data for the rad50 strain (AID 155);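 note: 0% = growth of vehicle-only cultures of the same strain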; settings: S. cerevisiae rad50 strain growth inhibition, active compounds read high
Outline: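 Compounds were tested on a yeast strain with an engineered DNA damage repair alteration; the reported value is growth inhibition normalised to vehicle treatment.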

[6] = NCI Yeast Anticancer Drug Screen. Data for the mec2-1 strain (AID 157); settings: S. cerevisiae mec2-1 strain, active compounds read high
Outline: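 Readout is yeast growth inhibition, normalised to vehicle-treated controls, in the mec2-1 strain exposed to compound.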

[7] = NCI Yeast Anticancer Drug Screen. Data for the sgs1 mgt1 strain (AID 161);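 note: 0% = growth of cultures given vehicle only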; settings: S. cerevisiae sgs1 mgt1 strain, active compounds read high
Outline: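 Compounds are added to genetically altered yeast, and growth is compared with cultures given vehicle alone to give percent inhibition.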

[8] = NCI Yeast Anticancer Drug Screen. Data for the CLN2oe strain (AID 163);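 note: 0% = growth of vehicle-only control cultures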; settings: S. cerevisiae CLN2oe strain, active compounds read high
Outline: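 Values reflect how much compound exposure reduced yeast growth, referenced to vehicle-exposed cells. Assay organism is a strain with a defined genetic change affecting cell-cycle control.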

[9] = NCI Yeast Anticancer Drug Screen. Data for the cln2 rad14 strain (AID 165);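 note: 0% = growth equal to vehicle treated cultures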; settings: S. cerevisiae cln2 rad14 strain, active compounds read high
Outline: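 Relative to vehicle controls, growth inhibition of compound-treated cln2 rad14 yeast was recorded.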

[10] = NCI Yeast Anticancer Drug Screen. Data for the bub3 strain (AID 167); settings: S. cerevisiae bub3 mutant strain, active compounds read high
Outline: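 Growth of a checkpoint-deficient yeast mutant is measured after compound exposure. Values represent inhibition relative to vehicle.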

[11] = NCI Yeast Anticancer Drug Screen. Data for the wt2 strain (AID 169);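 note: 0% = growth of vehicle-treated yeast cultures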; settings: S. cerevisiae wt2 strain growth inhibition, active compounds read high
Outline: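 Values express reduction in yeast growth under compound treatment, referenced to vehicle-treated cells.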

[12] = NCI Yeast Anticancer Drug Screen. Data for the mlh1 strain (AID 171);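 note: 0% = growth of vehicle-treated control cultures of the same strain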; settings: S. cerevisiae mlh1 strain growth inhibition, active compounds read high
Outline: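 Steps: expose the defined-mutant yeast strain to compound; expose a parallel culture to vehicle; measure growth; express compound effect as inhibition relative to the vehicle culture.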

[13] = NCI Yeast Anticancer Drug Screen. Data for the sgs1 strain (AID 173);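 note: 0% = growth of vehicle-only control cultures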; settings: S. cerevisiae sgs1 mutant, active compounds read high
Outline: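 Treat defined-mutant yeast with compound; measure growth; calculate inhibition relative to vehicle-treated cells.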

[14] = NCI Yeast Anticancer Drug Screen. Data for the mlh1 rad18 strain (AID 175); settings: S. cerevisiae mlh1 rad18 strain growth inhibition, active compounds read high
Outline: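 Test agents were incubated with a yeast strain of defined genotype (DNA damage repair defect). Inhibition of growth was derived by comparison with vehicle-exposed cultures.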

[15] = NCI Yeast Anticancer Drug Screen. Data for the rad18 strain (AID 177); settings: S. cerevisiae rad18 mutant growth inhibition, active compounds read high
Outline: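 A genetically defined yeast mutant impaired in DNA damage repair was treated with test compounds, then its growth was measured against cultures receiving vehicle alone.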

[16] = at 5.0 µM (retest, dose inferred, filed as 0.5)
[17] = at 50.0 µM (retest, dose inferred, filed as 5.0)

Measured: growth inhibition

O=C1CC(=O)c2ccccc21
active: [4]; at 100.0 µM 72% | [5]; at 50.0 µM 87.4% | [9]; at 50.0 µM 70.5% | [14]; at 50.0 µM 70% | [15]; at 100.0 µM 74%
inactive: [1]; at 1.2 µM -2% | [1]; at 3.7 µM -1% | [1]; at 11.0 µM 3% | [1]; at 33.0 µM 9% | [1]; at 100.0 µM 50% | [2]; at 1.2 µM 0% | [2]; at 3.7 µM -1% | [2]; at 11.0 µM 0% | [2]; at 33.0 µM 5% | [2]; at 100.0 µM 17% | [3]; at 1.2 µM -3% | [3]; at 3.7 µM -1% | [3]; at 11.0 µM 6% | [3]; at 33.0 µM 18% | [3]; at 100.0 µM 55% | [4]; at 1.2 µM -1% | [4]; at 3.7 µM 0% | [4]; at 11.0 µM 1% | [4]; at 33.0 µM 3% | [5]; at 1.2 µM 4% | [5]; at 3.7 µM 3% | [5]; [16] 3% | [5]; at 11.0 µM -9% | [5]; at 33.0 µM 14% | [5]; [17] 69% | [5]; at 100.0 µM 46% | [6]; at 1.2 µM 1% | [6]; at 3.7 µM 2% | [6]; [16] 1% | [6]; at 11.0 µM 4% | [6]; at 33.0 µM 10% | [6]; [17] 53% | [6]; at 50.0 µM 46.3% | [6]; at 100.0 µM 40% | [7]; [16] 3% | [7]; [17] 12% | [7]; at 50.0 µM 59.7% | [8]; at 1.2 µM -9% | [8]; at 3.7 µM -1% | [8]; at 11.0 µM 3% | [8]; at 33.0 µM 1% | [8]; at 100.0 µM 48% | [9]; [16] 0% | [9]; [17] 57% | [10]; at 1.2 µM -2% | [10]; at 3.7 µM -1% | [10]; [16] -4% | [10]; at 11.0 µM 0% | [10]; at 33.0 µM 3% | [10]; [17] 6% | [10]; at 50.0 µM 67.9% | [10]; at 100.0 µM 35% | [11]; at 1.2 µM 0% | [11]; at 3.7 µM 8% | [11]; at 11.0 µM 1% | [11]; at 33.0 µM 5% | [11]; at 100.0 µM 37% | [12]; at 1.2 µM -1% | [12]; at 3.7 µM 0% | [12]; at 11.0 µM 2% | [12]; at 33.0 µM 4% | [12]; at 100.0 µM 65% | [13]; at 1.2 µM -1% | [13]; at 3.7 µM 2% | [13]; at 11.0 µM 6% | [13]; at 33.0 µM 18% | [13]; at 100.0 µM 57% | [14]; [16] 1% | [14]; [17] 12% | [15]; at 1.2 µM -1% | [15]; at 3.7 µM 2% | [15]; at 11.0 µM 7% | [15]; at 33.0 µM 23%
